According to PubChem BioAssay (NCATS):
Inconclusive results are not listed. For some assays here: Potency and affinity values are given separately. Activity calls are given as the source filed them.

Assays:
[1] = Ebola virus entry assay, blue channel fluorescence
[2] = Ebola virus entry assay, ratio channel readout
[3] = Ebola virus entry assay, blue channel fluorescence; remark: listed apart in the source
[4] = Ebola virus entry reporter assay, green channel fluorescence
[5] = Ebola virus entry cell assay, ratio channel
[6] = qHTS profiling of the MIPE4 collection as inhibitors of Plasmodium falciparum (DD2) proliferation (AID 743345; call rule not given here); settings: P. falciparum Dd2 in erythrocytes, SYBR Green DNA, 72 h; at 28.5 µM (top of the series) unless noted
Method in brief: (§1)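 Erythrocytes infected with P. falciparum (0.3% parasitemia, 2.5% hematocrit) incubated with compounds 72 h at 37 C, 5% CO2. Lysis with saponin/Triton buffer containing SYBR Green I, overnight at room temperature in the dark; DNA fluorescence (485/535 nm) normalised to 0.29 uM artemisinin and DMSO.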

[7] = qHTS profiling of the MIPE4 collection as inhibitors of Plasmodium falciparum (DD2) proliferation (Rep 2) (AID 743346; call rule not given here); settings: P. falciparum Dd2 in erythrocytes, SYBR Green DNA, 72 h; at 28.5 µM (top of the series) unless noted
Method in brief: as §1

[8] = qHTS profiling of the MIPE4 collection as inhibitors of Plasmodium falciparum (HB3) proliferation (AID 743347; call rule not given here); settings: P. falciparum HB3 in erythrocytes, SYBR Green DNA, 72 h; at 28.5 µM (top of the series) unless noted
Method in brief: as §1

[9] = Ebola virus entry assay, green fluorescence channel
[10] = High-throughput drug toxicity screening in the BPDCN cell line Cal-1 (AID 1224825; call rule not given here;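 also: cells exposed to compounds for 48 h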); settings: Cal-1 BPDCN cell viability, qHTS; at 45.8 µM (top of the series) unless noted
Method in brief: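 500 Cal-1 cells/well, RPMI + glutamine + 10% FBS (phenol red-free); cpd added by pin tool; 48 h, 37C, 5% CO2; CTG 15 min RT, lumi read. Normalised: DMSO 100%, bortezomib 9.2 uM 0%.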

[11] = qHTS assay for measurement of the activity of small molecule inhibitors on Zika virus induced Caspase-3 activity in human iPSC derived neural progenitor cells (hNPCs) (AID 1224857; active = well fitted inhibition curve with a large enough effect; also: nearly all actives have a fitted effect of over 65% in size)
Method in brief: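 After overnight (16–20 h) culture at 350 cells/well, hNPCs get compound, then ZIKV 2 FFU/cell one hour later. Six hours on, Caspase-Glo 3/7 is added and luminescence measured.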

[12] = qHTS assay for measurement of the activity of small molecule inhibitors on Zika virus induced Caspase-3 activity in human astrocytoma cells (AID 1224859; active = well fitted inhibition curve with a large enough effect)
Method in brief: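 Inhibition of Zika-induced caspase-3/7 activity: SNB-19 cells, 1 h compound pretreatment, ZIKV 2 FFU/cell for 6 h at 37 C, Caspase-Glo luminescence read-out.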

[13] = Ebola virus entry assay, blue channel fluorescence; remark: listed apart in the source
[14] = Ebola virus entry assay, green channel fluorescence
[15] = Ebola virus entry assay, reporter ratio channel; AC50: Channel type: primary unless noted; outcome: Channel type: primary unless noted
[16] = Ebola virus entry assay, blue channel (ratio component)
[17] = Immunotoxin (HA22) sensitization/mitigation study. Vehicle arm (PBS) (AID 1159510; call rule not given here; also: potency is read from the fitted curve at half-maximal effect)
[18] = Immunotoxin (SS1P) sensitization/mitigation study. Vehicle arm (DMEM) (AID 1159513; call rule not given here; also: potency is read from the fitted curve at half-maximal effect)
[19] = Ebola virus entry assay, ratio channel

N[C@@H](Cc1cc(I)c(Oc2ccc(O)c(I)c2)c(I)c1)C(=O)O
inactive: outcome [1] | outcome [2] | outcome [3] | outcome [4] | outcome [5]

C[C@](O)(CS(=O)(=O)c1ccc(F)cc1)C(=O)Nc1ccc(C#N)c(C(F)(F)F)c1
33.5%: parasite growth, % of control (lower = inhibition) [7]
93.2%: parasite growth remaining, % of DMSO control (lower = more inhibition) [6]
5.28%: viability (% of control) [10]
27.8%: growth, % of control [8]
inactive: outcome [1] | outcome [9] | outcome [2] | outcome [5] | outcome [11] | outcome [12]

CCCc1nc(C(C)(C)O)c(C(=O)OCc2oc(=O)oc2C)n1Cc1ccc(-c2ccccc2-c2nn[nH]n2)cc1
inactive: outcome [1] | outcome [9] | outcome [3] | outcome [4] | outcome [5]

O=C1[O][Bi][O]c2ccccc21
inactive: outcome [1] | outcome [2] | outcome [3] | outcome [4] | outcome [5]

CCOC(=O)C1=C(COCCN)NC(C)=C(C(=O)OC)C1c1ccccc1Cl (stereo not drawn)
inactive: outcome [1] | outcome [9] | outcome [2] | outcome [5]

CCOC(=O)[C@H](CCc1ccccc1)N[C@@H](C)C(=O)N1[C@H](C(=O)O)C[C@H]2CCCC[C@@H]21
inactive: outcome [9] | outcome [2] | outcome [3] | outcome [4] | outcome [5]

N#Cc1ccc2c(c1)N(CCCN1CCC(O)CC1)c1ccccc1S2
inactive: outcome [1] | outcome [9]
active: AC50 [2] 22.4 µM | AC50 [5] 22.4 µM

CCCCCN(C)CCC(O)(P(=O)(O)O)P(=O)(O)O
inactive: outcome [1] | outcome [9] | outcome [3] | outcome [4] | outcome [5] | outcome [11]

Cc1onc(-c2ccccc2)c1C(=O)N[C@@H]1C(=O)N2[C@@H](C(=O)O)C(C)(C)S[C@@H]12
92.1%: parasite growth, % of control (lower = inhibition) [7]
82.7%: growth, % of control [8]
inactive: outcome [1] | outcome [9] | outcome [3] | outcome [5]

CC(=O)S[C@@H]1CC2=CC(=O)CC[C@]2(C)[C@H]2CC[C@@]3(C)[C@@H](CC[C@@]34CCC(=O)O4)[C@H]12
inactive: outcome [1] | outcome [2] | outcome [3] | outcome [5]

CC(O)(P(=O)(O)O)P(=O)(O)O
inactive: outcome [1] | outcome [9] | outcome [13] | outcome [14] | outcome [3] | outcome [15] | outcome [16] | outcome [4] | outcome [5]

Nc1nc2[nH]cc(CCc3ccc(C(=O)N[C@@H](CCC(=O)O)C(=O)O)cc3)c2c(=O)[nH]1
inactive: outcome [9] | outcome [2] | outcome [3] | outcome [4] | outcome [5]
active: Potency [17] 59 nM | Potency [18] 187 nM

C[C@H](CS)C(=O)N1CCC[C@H]1C(=O)O
inactive: outcome [1] | outcome [2] | outcome [13] | outcome [19] | outcome [14] | outcome [3] | outcome [15] | outcome [16] | outcome [4] | outcome [5]

NC[C@H]1O[C@H](O[C@H]2[C@H](O)[C@@H](O[C@H]3O[C@H](CO)[C@@H](O)[C@H](N)[C@H]3O)[C@H](N)C[C@@H]2N)[C@H](O)[C@@H](O)[C@@H]1O
inactive: outcome [9] | outcome [3] | outcome [4] | outcome [5]

CCC1=C(C)CN(C(=O)NCCc2ccc(S(=O)(=O)NC(=O)NC3CCC(C)CC3)cc2)C1=O (stereo not drawn)
inactive: outcome [9] | outcome [2] | outcome [14] | outcome [3] | outcome [15] | outcome [16] | outcome [4] | outcome [5]

COc1cc([C@@H]2c3cc4c(cc3[C@@H](O[C@@H]3O[C@@H]5CO[C@@H](c6cccs6)O[C@@H]5[C@H](O)[C@@H]3O)[C@H]3COC(=O)[C@H]23)OCO4)cc(OC)c1O
inactive: outcome [1] | outcome [9] | outcome [2] | outcome [5]

O=P1(N(CCCl)CCCl)NCCCO1 (stereo not drawn)
54.1%: parasite growth remaining, % of DMSO control (lower = more inhibition) [6]
65.9%: growth, % of control [8]
39.6%: parasite growth, % of control (lower = inhibition) [7]
inactive: outcome [1] | outcome [9] | outcome [13] | outcome [14] | outcome [3] | outcome [15] | outcome [16] | outcome [4] | outcome [5] | Potency [17] | Potency [18] | outcome [11] | outcome [12]
104%: viability (% of control) [10]
